Screening data: PubChem, several laboratories
MEKK2wt PB1 HTS = raises or lowers MEK5 binding to wildtype human MEKK2 PB1 domain; Q9Y2U5; bead flow cytometry, Alexa488-MEK5 binding to MEKK2 WT; actives lie on both sides; binding response (% of control), % at 10 µM; hit rate 1.1% among 290,000; in the data active means binding response below about 67% or above about 130%
MEKK2 mut-MEK5 = signal of MEK5 binding to mutant human MEKK2 PB1 domain; bead flow cytometry, Alexa488-MEK5 binding to MEKK2 mutant; percent response, % at 10 µM; hit rate 0.35% among 290,000; AID 1530; in the data active means percent response above about 24%, passing the limit was not always enough
NTR1 agonist = agonists of human neurotensin receptor NTR1 | activation, % at 20 µM | NTR1-U2OS beta-arrestin-GFP spot imaging, agonist mode | P30989 | hit rate 0.17% among 330,000;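 active means activation at or above 40% of the spot to cytoplasm intensity ratio, with at least 20 cells analyzed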;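 further: 0% = DMSO without peptide and 100% = 100 nM NTR1 peptide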
Target sequence (P30989 whole entry, looked up): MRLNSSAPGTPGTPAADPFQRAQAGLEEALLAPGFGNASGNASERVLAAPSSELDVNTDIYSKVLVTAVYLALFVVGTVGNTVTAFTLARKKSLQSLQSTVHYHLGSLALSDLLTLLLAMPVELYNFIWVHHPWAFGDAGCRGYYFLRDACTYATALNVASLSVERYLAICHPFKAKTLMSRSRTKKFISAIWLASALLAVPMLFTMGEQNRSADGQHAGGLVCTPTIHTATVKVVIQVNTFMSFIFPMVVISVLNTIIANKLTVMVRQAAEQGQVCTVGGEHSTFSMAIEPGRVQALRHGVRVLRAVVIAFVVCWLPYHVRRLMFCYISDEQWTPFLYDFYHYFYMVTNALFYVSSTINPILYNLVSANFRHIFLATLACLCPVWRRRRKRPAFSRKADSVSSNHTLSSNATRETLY
ANO1 activ = activators or potentiators of mouse TMEM16A chloride channel | Q8BHY3 | HEK293 TMEM16A/YFP-H148Q/I152L, iodide quench fluorescence; stronger effect = lower value | B-score at 10 µM | hit rate 0.3% among 340,000;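 active means fluorescence-ratio B-score plate-corrected deviation score at least 3 library SD below zero, with starting fluorescence score within 5 deviations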;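 further: channel opened by trigger with iodide after compound preincubation; score built on the fluorescence ratio of max minus min over baseline; more negative score means more quench and so TMEM16A activation or potentiation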
TMEM16A inh = inhibitors of mouse TMEM16A calcium-activated chloride channel; Q8BHY3; HEK293 TMEM16A/YFP iodide influx fluorescence, ionomycin; normalized B-score (activity score, 25-100; higher = stronger inhibition) at 10 µM; hit rate 1.2% among 310,000; AID 588511;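 active means ratio plate-corrected score three or more library SD toward inhibition, starting fluorescence score within five deviations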;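 further: score derived from kinetic fluorescence span divided by baseline fluorescence per well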
MEKK3 PB1 HTS = raises or lowers MEK5 binding to the human MEKK3 PB1 domain; binding response (% of control), % at 10 µM; Q99759; AID 1529; hit rate 1.4% among 290,000; bead-based flow cytometry, Alexa488-MEK5 binding to MEKK3; actives lie on both sides; 0 = blocked by unlabeled MEK5, 100 = vehicle;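 active means binding response more than 3 SD above or below the average of its plate-row segment, actives on both sides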;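 further: Alexa488 bead fluorescence after subtracting the streptavidin-only scavenger bead signal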
MEKK2wt confirm = raises or lowers MEK5 binding to wildtype human MEKK2, retest | binding response (% of control), % at 10 µM | AID 1892 | bead flow cytometry, Alexa488-MEK5 binding to MEKK2 WT; actives lie on both sides | hit rate 2.4% among 5,900 | shares compounds with MEKK3 PB1 HTS; in the data active means binding response below about 16% or above about 210%; inactive means in between
MEKK2mut confirm = signal of MEK5 binding to mutant human MEKK2, retest; shares compounds with MEKK3 PB1 HTS; hit rate 2% among 5,900; bead flow cytometry, Alexa488-MEK5 binding to MEKK2 mutant; percent response, % at 10 µM; in the data active means percent response mostly above about 71%, no sharp cut-off; inactive means mostly below about 38%;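 further: higher means compound restores mutant binding toward wildtype level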
MEKK3-MEK5 inh = MEKK3-MEK5 PB1 inhibition, single concentration confirmation; shares compounds with MEKK3 PB1 HTS; bead flow cytometry, Alexa488-MEK5 binding to MEKK3; stronger effect = lower value; binding response (% of control), % at 10 µM; hit rate 1.8% among 5,900; AID 1894;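 active means binding response below 72% of control, or above a set upper limit, though filed actives all read lower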;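 further: 100% = DMSO only wells and 0% = binding blocked by excess unlabeled MEK5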
The depositor's hits bear a star; i = inactive; nt = no result shown; [ ] = remark or other dose. Sampled rows, rich in hits. Any-hit rate of the full collection: about 3.4%.

SMILES	MEKK2wt PB1 HTS	MEKK2 mut-MEK5	NTR1 agonist	ANO1 activ	TMEM16A inh	MEKK3 PB1 HTS	MEKK2wt confirm	MEKK2mut confirm	MEKK3-MEK5 inh
O=C(CN1c2cccc3cccc(c23)S1(=O)=O)NCCc1ccc(F)cc1	nt	nt	0	i	nt	nt	nt	nt	nt
N#CC(C#N)=Cc1c(N2CCN(c3ccccc3)CC2)nc2ccccn2c1=O	100	1	3	i	i	101	nt	nt	nt
Cc1ccc(S(=O)(=O)N(C)C)cc1-n1c(SCC(=O)Nc2ccc(F)c(F)c2F)nc2ccccc2c1=O	106	1	-1	i	i	148*	97	-4	104
c1ccc(-c2cc(-c3ccccc3)on2)cc1	129	27	2	i	i	130*	109	15	107
CCCOC(=O)c1ccc(OCC(O)CN2CCN(C(=O)c3ccccc3)CC2)cc1 (stereo unspecified)	115	27*	1	i	i	109	101	1	105
CCOC(=O)CSc1ncc(-c2ccc([N+](=O)[O-])cc2)[nH]1	105	1	1	i	i	134*	98	2	103
Cc1csc(SCC(=O)Nc2ccc(Cl)cn2)n1	114	2	-2	i	i	114	nt	nt	nt
COc1ccc2c(ccc[n+]2[O-])c1	nt	nt	nt	i	nt	nt	nt	nt	nt
CC1(C)NC(=O)N(CC(O)Cn2nnc3ccccc32)C1=O (stereo unspecified)	88	-12	2	i	i	80*[inhibitor]	115	11	105
Cc1ccsc1/C=N/N1CCN(C2c3ccccc3-c3ccccc32)CC1	91	-8	1	i	i	82*[inhibitor]	104	-3	102
Cc1ccccc1NC(=O)Cc1nc(COC(=O)CNS(=O)(=O)c2cccc(Br)c2)cs1	100	-1	1	i	i	98	nt	nt	nt
COc1ccc(N2C(=O)CC(NCCNc3ccc([N+](=O)[O-])cn3)C2=O)cc1 (stereo unspecified)	105	-1	5	i	i	99	nt	nt	nt
COc1ccc(/C(=C/c2ccc(OC(F)F)c(OC)c2)C(=O)O)cc1OC	105	0	0	i	i	128*	104	2	100
COc1cc2c(cc1NC(=O)Nc1ccccc1)oc1ccccc12	140*	18	14	i	i	105	157	16	96
Cc1c(Br)c(C(F)(F)F)nn1CC(=O)N(C)C1CCCCC1	104	1	-1	i	i	102	nt	nt	nt
CC(=O)Nc1cc(NC(=O)C2C3C=CC(C3)C2C(=O)O)ccc1Cl (stereo unspecified)	98	1	-3	i	i	96	nt	nt	nt
COc1ccccc1C#Cc1ccc2c(=O)c3ccccc3n(C)c2c1	66*[inhibitor]	-9	-1	i	i	91	86	-9	94
O=C(Cn1cnc([N+](=O)[O-])c1)Nc1ccccc1C(F)(F)F	101	3	2	i	i	102	nt	nt	nt
CC(=O)NNC(=S)NC(=O)C(c1ccccc1)c1ccccc1	85	-8	0	i	i	97	nt	nt	nt
COc1ccc(N2CCN(C(=O)CSc3ccc(C)cc3)CC2)cc1	114	0	0	i	i	130*	107	6	104
Cc1ccc(C(=O)NCCS(=O)(=O)N2CCN(c3ccccc3F)CC2)cc1[N+](=O)[O-]	103	-3	2	i	i	101	nt	nt	nt
Nc1cccc(-c2nc3cc(S(=O)(=O)c4ccc5oc(-c6cccc(N)c6)nc5c4)ccc3o2)c1	71	-27	12	i	i	69*[inhibitor]	86	-18	92
Cc1ccc(C(=O)O)cc1NC(=S)NC(=O)Cc1ccccc1	118	15	-1	i	i	114	nt	nt	nt
CCCc1n[nH]c(=S)n1Cc1ccco1	110	12	2	i	i	103	nt	nt	nt
O=C(NC1CCCCC1)C(c1ccc(O)cc1)N(C(=O)c1cnccn1)c1cccc(F)c1 (stereo unspecified)	106	5	0	i	i	109	nt	nt	nt
SMILES	MEKK2wt PB1 HTS	MEKK2 mut-MEK5	NTR1 agonist	ANO1 activ	TMEM16A inh	MEKK3 PB1 HTS	MEKK2wt confirm	MEKK2mut confirm	MEKK3-MEK5 inh
CCC1CCCCN1CCCNC(=O)C1CCN(c2nnc(-n3cccc3)s2)CC1 (stereo unspecified)	141*	14	0	i	i	102	nt	nt	nt
Cc1cc(Cl)ccc1N(CC(=O)N=Nc1c(O)[nH]c2ccccc12)S(C)(=O)=O	94	-3	16	i	i	100	nt	nt	nt
CC(C)N1CCN(Cc2coc3ccccc3c2=O)CC1CCO (stereo unspecified)	120	0	0	i	i	131*	76	-22	64*
CCN(CC)c1ccc(/C=c2/sc3nnc(-c4ccccc4C)n3c2=O)cc1	nt	318*	-2	i	i	101	107	37	85
COc1cccc(Cn2nc3c4cc(F)ccc4n(Cc4ccc(F)cc4)cc-3c2=O)c1	93	-3	0	i	i	92	nt	nt	nt
Cc1ccc(NC(=S)N(Cc2ccco2)C2CCN(C(C)C)CC2)cc1	105	1	-1	i	i	132*	104	5	99
COC(=O)C(NC(=O)c1c(C)nn(C)c1Cl)c1ccccc1 (stereo unspecified)	87	-8	0	i	i	89	nt	nt	nt
CC(Oc1ccc2c(=O)c(-c3ccc(Cl)cc3)c(C(F)(F)F)oc2c1)C(=O)O (stereo unspecified)	103	3	1	i	i	99	nt	nt	nt
CCCCCc1cc(=O)oc2c(C(CCN3CCN(c4ccccc4)CC3)c3ccc(N(C)C)cc3)c(OC)cc(OC)c12 (stereo unspecified)	123	14	-4	i	i	107	nt	nt	nt
COC(=O)c1c(C)oc(C)c1S(=O)(=O)N1CCCC1	130	27	0	i	i	131*	103	-1	100
O/N=C1\CCCc2c1nc(-c1ccccc1F)n2O	113	26	0	i	i	130*	120	7	105
